Compound activity (PubChem BioAssay)
MmCpn inh: inhibitors of Methanococcus maripaludis chaperonin TRiC (MmCpn); purified Mm-Cpn ATPase, ADP Transcreener TR-FRET; Potency, µM (titrated, usually from 76.9 µM), actives largely listed as inhibitors; 0.031% of 330,000 active; AID 504842; note: nearly all actives have a fitted effect of over 80% in size
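Quantitative HTS used 25 nM Mm-CPN and 10 uM ATP in magnesium/KCl Tris buffer, pH 7.4, with 1 mM DTT. Hydrolysis ran 30 min at 37°C; ADP was read by HTRF.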
Abeta rescue: compounds reversing amyloid beta toxicity in yeast; yeast expressing A-beta42, growth rescue, OD600, 48 h; response scale: 0% DMSO, 100% iron-clioquinol control; Potency, µM (top dose mostly 46.1 µM), actives largely listed as activators; 0.063% of 410,000 active; AID 1347071; note: nearly all actives have a fitted effect of over 55% in size
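Growth rescue measured by 600 nm absorbance after 48 h yeast culture at 30 C with compound. Values normalized between DMSO and an equimolar ferric chloride plus clioquinol control.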
ClpP mod: qHTS Assay for Activators of ClpP; Potency, µM (series often up to 57.5 µM); AID 651965, 2013; purified B. subtilis ClpP, FRET peptide cleavage, 20 min; 1.9% of 340,000 active; ATP-dependent Clp protease proteolytic subunit (Bacillus subtilis (strain 168)), P80244; active = well fitted falling curve with a large enough effect; inconclusive = small, poorly fitted or top-dose-only effect; inactive = no such curve, though single readings can be large or run the other way; note: the source files actives as falling curves though it sought activators and does not explain the sign; nearly all actives have a fitted effect of over 65% in size
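Buffer: 100 mM Tris/HCl pH8, 100 mM KCl, 0.05% low protease BSA, 2.5% glycerol, 0.01% Tween-20. ClpP 10 microg/mL final; 20 min RT; delta FRET normalized to ADEP and DMSO controls.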
FUS suppressor: FUS proteinopathy suppression in yeast. S. cerevisiae FUS-expressing, growth rescue, OD600, 24 h. Potency, µM (titrated, usually from 76.6 µM), most hits filed as activators. 0.24% of 390,000 active; note: nearly all actives have a fitted effect of over 55% in size
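Compound concentration series was pinned onto galactose-induced FUS-expressing yeast seeded at OD 0.005. Plates sat 24hr at 30C; absorbance at 600 nm gave growth. DMSO served as background control.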
aSyn rescue: rescues yeast growth from alpha-synuclein toxicity | Potency, µM (series often up to 46.1 µM), usual class: activators | Yeast expressing alpha-synuclein, growth rescue, BacTiter-Glo, 24 h | 0.14% of 370,000 active; note: nearly all actives have a fitted effect of over 65% in size
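Galactose-induced alpha-syn yeast (OD600=0.02, raffinose-pregrown) + pinned cpd, 24 hr, 30 deg C; growth by BacTiter-Glo luminescence. Growth restoration scores as activation.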
TDP43 rescue: rescues yeast growth from TDP-43 toxicity | TDP-43 expressing yeast growth rescue, BacTiter-Glo, 24 h | Potency, µM (titrated, usually from 46.1 µM), actives largely listed as activators | 1.8% of 410,000 active; note: nearly all actives have a fitted effect of over 50% in size
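Readout is BacTiter-Glo luminescence of cell growth, so inhibitors register as activators. TDP-43-expressing yeast at OD600=0.02 in galactose medium, after raffinose pregrowth to mid-log, were incubated with compound for 24 hr at 30 deg C.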
Of the large screens only hits and unclear results are named; the others gave an inactive call; ! = repeats disagree. Only some compounds are listed: those with a hit (about 3.6% of all), similar ones and a draw of the others. Unless noted, calls come from the whole dose curve; as a rule, active = well fitted curve in the direction sought with a large enough effect; inconclusive = small, poorly fitted or top-dose-only effect, or another doubt; inactive = no such curve, though single readings can be large; an effect the other way counts as inactive or inconclusive.

CCC(=O)Nc1ccc(C(=O)NNC(=O)c2cc([N+](=O)[O-])cc([N+](=O)[O-])c2)cc1	none (no result: ClpP mod)
O=C(CCC1N=C2c3ccccc3N=C(SCc3cccc(Cl)c3)N2C1=O)N1CCN(c2ccccc2)CC1 (stereo not given)	FUS suppressor inconclusive, TDP43 rescue inconclusive (no result: MmCpn inh, aSyn rescue)
CN1CCC(N(C)c2nc(-c3ccc([N+](=O)[O-])cc3)nc3ccccc23)CC1	none (no result: FUS suppressor)
N#Cc1ccccc1Cn1cc(C(=O)C2CC2)c2ccccc21	TDP43 rescue 20µM
CN(CC1COc2ccccc2O1)c1nc(-c2cccnc2)nc2ccccc12 (stereo not given)	TDP43 rescue 8.9µM
Cc1cccc(OCCNc2ncccc2[N+](=O)[O-])c1	TDP43 rescue inconclusive (no result: MmCpn inh)
CC(C)(C)c1ccc(OCCON2C(=O)CCC2=O)c(Cl)c1	TDP43 rescue 12.6µM
Cc1c(C)c2c(OCC(=O)N[C@@H](C)C(=O)O)cc3c(c2oc1=O)CCC(C)(C)O3	TDP43 rescue inconclusive
CCOc1ccc(C(=O)Nc2cc(NC(=O)c3ccco3)ccc2OC)cc1Br	TDP43 rescue inconclusive (no result: MmCpn inh, aSyn rescue)
CC(=O)c1c(O)cc2c3c1OC(C)(C)C1CCC(C)(CC31)O2 (stereo not given)	TDP43 rescue inconclusive (no result: MmCpn inh)
O=C(CN1CCOCC1)c1cccc([N+](=O)[O-])c1	none (no result: MmCpn inh, Abeta rescue, FUS suppressor, TDP43 rescue)
CCCNc1oc(-c2cccc3ccccc23)nc1C#N	ClpP mod 28.2µM
COc1ccc(-c2noc(=O)n2Cc2cc(C)ccc2C)cc1	TDP43 rescue 17.8µM
CC1=NN(c2ccccc2)C(=O)C1/C=C1\C(=O)NC(=O)N(c2cc(C)cc(C)c2)C1=O (stereo not given)	ClpP mod 25.1µM
CC1=NN(c2ccccc2)C(=O)C1/C=C1/C(=O)NC(=O)N(c2cc(C)cc(C)c2)C1=O (stereo not given)	none
COc1ccc(Nc2nc(N)nc(CSc3nc4ccccc4s3)n2)cc1	FUS suppressor inconclusive, TDP43 rescue 20µM (no result: MmCpn inh, aSyn rescue)
COP(=O)(OC)C(Nc1ccccn1)c1ccccc1 (stereo not given)	none (no result: FUS suppressor)
Nc1ccccc1C(=O)OCCOc1ccccc1	ClpP mod 28.2µM
O=C(NCC(c1cccnc1)N1CCN(c2ccccc2F)CC1)Oc1ccccc1 (stereo not given)	ClpP mod 22.4µM
CCC1(O)C(=O)OCc2c1cc1n(c2=O)Cc2cc3c(N)cccc3nc2-1 (stereo not given)	TDP43 rescue inconclusive (no result: MmCpn inh, FUS suppressor)
CCOC(=O)c1ccc(N2C(=O)c3n[nH]c(-c4cccs4)c3C2c2ccc(OC)cc2OC)cc1 (stereo not given)	ClpP mod inconclusive (no result: MmCpn inh, aSyn rescue)
CC(C)c1ccc(CNC(=O)c2ccc(N3CCCC3)c(NC(=O)NCc3ccccc3)c2)cc1	ClpP mod inconclusive, FUS suppressor inconclusive (no result: MmCpn inh, aSyn rescue)
NC(Cc1ccc(O)cc1)C(=O)NN=Cc1ccc(N(CCCl)CCCl)cc1 (stereo not given)	ClpP mod 28.2µM (no result: MmCpn inh, FUS suppressor)
Cc1ccc2c(c1Cl)NC(C(=O)O)C1CC(Sc3ccccc3[N+](=O)[O-])C(Cl)C21 (stereo not given)	Abeta rescue inconclusive
COC(=O)C1=C(c2ccc(F)cc2F)C[C@@H]2CC[C@H]1N2C(=O)N1CCC(O)(c2ccc(Cl)cc2)CC1	Abeta rescue inconclusive, FUS suppressor inconclusive, aSyn rescue inconclusive, TDP43 rescue 20µM
CCN(CC)C(=O)c1ccc2c(c1)C1C(Cl)C(Sc3ccccc3[N+](=O)[O-])CC1C(C(=O)O)N2 (stereo not given)	FUS suppressor 40µM
O=C(c1cccn2c(=O)c3cc(Cl)ccc3nc12)N1CCC2(CC1)OCCO2	ClpP mod 25.1µM
COC1=C(C)C(=O)c2c(c(COC(N)=O)c3n2C[C@@H]2[C@@H]3N2C)C1=O (stereo not given in full)	none (no result: MmCpn inh, Abeta rescue, FUS suppressor, TDP43 rescue)
O=C(CCl)c1ccc(O)c(O)c1	none (no result: MmCpn inh, Abeta rescue, FUS suppressor, TDP43 rescue)
COc1ccc(Cl)cc1NC(=O)C1CCN(c2nnc(C)c3c(C)n(-c4ccccc4)nc23)CC1	ClpP mod 28.2µM (no result: MmCpn inh, aSyn rescue)
COC(=O)c1cc2c(s1)=NC=NP=2(N1CCOCC1)N1CCOCC1	ClpP mod 28.2µM!
Cc1cc(C)cc(N2C(=O)NC(=O)/C(=C\C=C\c3ccco3)C2=O)c1	ClpP mod 15.8µM (no result: FUS suppressor)
CN1CCN(C(=O)COc2ccc(-c3nc4ccccc4s3)cc2)CC1	ClpP mod 25.1µM
Cc1cc(NC(=O)c2cccn(Cc3cccc(Cl)c3)c2=O)no1	ClpP mod 35.5µM, TDP43 rescue inconclusive (no result: MmCpn inh)
N#Cc1cc(NC(=O)c2ccc(Cl)cc2)ccc1Sc1ccccc1	none (no result: MmCpn inh)
N[C@@H](Cn1ccc(=O)[nH]c1=O)C(=O)O	none (no result: MmCpn inh, Abeta rescue, ClpP mod, FUS suppressor, TDP43 rescue)
COC(=O)c1ccc(N2C(=O)CC(N3CCC(O)(c4ccc(Br)cc4)CC3)C2=O)cc1 (stereo not given)	TDP43 rescue 6.3µM
O=C(Nc1ccccn1)NC12CC3CC(CC(C3)C1)C2	TDP43 rescue 3.2µM
